Targets with a hit are over-represented here; the source holds about 7,900 in all. About 0.6% of all pairs of compound and target were hits.
Compound: c1cn2cc(-c3ccc4cn[nH]c4c3)nc(Nc3ccc(N4CCOCC4)cc3)c2n1 [entospletinib]
Experiment: log2 fold change, soluble protein after heating vs DMSO (PISA); higher = thermal stabilisation; K562 cells, 10 uM, 30 min; active = over 0.2 and 3.5 SD of the protein, either way, in both replicates (recomputed)
How it was run: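 Thermal stability values are relative to control samples and come from duplicates. They are expressed as log2 fold changes. For measurement, K562 cells (2×10^6 cells/mL) received 10 μM compound for 30 min, and aliquots were heated for 3 min over 48°C-58°C, pooled, and extracted at 4°C in PBS with 0.5% NP-40. Soluble protein, the supernatant after 21,000xg for 90 min, was quantified by TMTpro 16plex LC-MS/MS with equalised channel sums.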

UniProt Q9Y485, sequence (Q9Y485 whole entry, looked up): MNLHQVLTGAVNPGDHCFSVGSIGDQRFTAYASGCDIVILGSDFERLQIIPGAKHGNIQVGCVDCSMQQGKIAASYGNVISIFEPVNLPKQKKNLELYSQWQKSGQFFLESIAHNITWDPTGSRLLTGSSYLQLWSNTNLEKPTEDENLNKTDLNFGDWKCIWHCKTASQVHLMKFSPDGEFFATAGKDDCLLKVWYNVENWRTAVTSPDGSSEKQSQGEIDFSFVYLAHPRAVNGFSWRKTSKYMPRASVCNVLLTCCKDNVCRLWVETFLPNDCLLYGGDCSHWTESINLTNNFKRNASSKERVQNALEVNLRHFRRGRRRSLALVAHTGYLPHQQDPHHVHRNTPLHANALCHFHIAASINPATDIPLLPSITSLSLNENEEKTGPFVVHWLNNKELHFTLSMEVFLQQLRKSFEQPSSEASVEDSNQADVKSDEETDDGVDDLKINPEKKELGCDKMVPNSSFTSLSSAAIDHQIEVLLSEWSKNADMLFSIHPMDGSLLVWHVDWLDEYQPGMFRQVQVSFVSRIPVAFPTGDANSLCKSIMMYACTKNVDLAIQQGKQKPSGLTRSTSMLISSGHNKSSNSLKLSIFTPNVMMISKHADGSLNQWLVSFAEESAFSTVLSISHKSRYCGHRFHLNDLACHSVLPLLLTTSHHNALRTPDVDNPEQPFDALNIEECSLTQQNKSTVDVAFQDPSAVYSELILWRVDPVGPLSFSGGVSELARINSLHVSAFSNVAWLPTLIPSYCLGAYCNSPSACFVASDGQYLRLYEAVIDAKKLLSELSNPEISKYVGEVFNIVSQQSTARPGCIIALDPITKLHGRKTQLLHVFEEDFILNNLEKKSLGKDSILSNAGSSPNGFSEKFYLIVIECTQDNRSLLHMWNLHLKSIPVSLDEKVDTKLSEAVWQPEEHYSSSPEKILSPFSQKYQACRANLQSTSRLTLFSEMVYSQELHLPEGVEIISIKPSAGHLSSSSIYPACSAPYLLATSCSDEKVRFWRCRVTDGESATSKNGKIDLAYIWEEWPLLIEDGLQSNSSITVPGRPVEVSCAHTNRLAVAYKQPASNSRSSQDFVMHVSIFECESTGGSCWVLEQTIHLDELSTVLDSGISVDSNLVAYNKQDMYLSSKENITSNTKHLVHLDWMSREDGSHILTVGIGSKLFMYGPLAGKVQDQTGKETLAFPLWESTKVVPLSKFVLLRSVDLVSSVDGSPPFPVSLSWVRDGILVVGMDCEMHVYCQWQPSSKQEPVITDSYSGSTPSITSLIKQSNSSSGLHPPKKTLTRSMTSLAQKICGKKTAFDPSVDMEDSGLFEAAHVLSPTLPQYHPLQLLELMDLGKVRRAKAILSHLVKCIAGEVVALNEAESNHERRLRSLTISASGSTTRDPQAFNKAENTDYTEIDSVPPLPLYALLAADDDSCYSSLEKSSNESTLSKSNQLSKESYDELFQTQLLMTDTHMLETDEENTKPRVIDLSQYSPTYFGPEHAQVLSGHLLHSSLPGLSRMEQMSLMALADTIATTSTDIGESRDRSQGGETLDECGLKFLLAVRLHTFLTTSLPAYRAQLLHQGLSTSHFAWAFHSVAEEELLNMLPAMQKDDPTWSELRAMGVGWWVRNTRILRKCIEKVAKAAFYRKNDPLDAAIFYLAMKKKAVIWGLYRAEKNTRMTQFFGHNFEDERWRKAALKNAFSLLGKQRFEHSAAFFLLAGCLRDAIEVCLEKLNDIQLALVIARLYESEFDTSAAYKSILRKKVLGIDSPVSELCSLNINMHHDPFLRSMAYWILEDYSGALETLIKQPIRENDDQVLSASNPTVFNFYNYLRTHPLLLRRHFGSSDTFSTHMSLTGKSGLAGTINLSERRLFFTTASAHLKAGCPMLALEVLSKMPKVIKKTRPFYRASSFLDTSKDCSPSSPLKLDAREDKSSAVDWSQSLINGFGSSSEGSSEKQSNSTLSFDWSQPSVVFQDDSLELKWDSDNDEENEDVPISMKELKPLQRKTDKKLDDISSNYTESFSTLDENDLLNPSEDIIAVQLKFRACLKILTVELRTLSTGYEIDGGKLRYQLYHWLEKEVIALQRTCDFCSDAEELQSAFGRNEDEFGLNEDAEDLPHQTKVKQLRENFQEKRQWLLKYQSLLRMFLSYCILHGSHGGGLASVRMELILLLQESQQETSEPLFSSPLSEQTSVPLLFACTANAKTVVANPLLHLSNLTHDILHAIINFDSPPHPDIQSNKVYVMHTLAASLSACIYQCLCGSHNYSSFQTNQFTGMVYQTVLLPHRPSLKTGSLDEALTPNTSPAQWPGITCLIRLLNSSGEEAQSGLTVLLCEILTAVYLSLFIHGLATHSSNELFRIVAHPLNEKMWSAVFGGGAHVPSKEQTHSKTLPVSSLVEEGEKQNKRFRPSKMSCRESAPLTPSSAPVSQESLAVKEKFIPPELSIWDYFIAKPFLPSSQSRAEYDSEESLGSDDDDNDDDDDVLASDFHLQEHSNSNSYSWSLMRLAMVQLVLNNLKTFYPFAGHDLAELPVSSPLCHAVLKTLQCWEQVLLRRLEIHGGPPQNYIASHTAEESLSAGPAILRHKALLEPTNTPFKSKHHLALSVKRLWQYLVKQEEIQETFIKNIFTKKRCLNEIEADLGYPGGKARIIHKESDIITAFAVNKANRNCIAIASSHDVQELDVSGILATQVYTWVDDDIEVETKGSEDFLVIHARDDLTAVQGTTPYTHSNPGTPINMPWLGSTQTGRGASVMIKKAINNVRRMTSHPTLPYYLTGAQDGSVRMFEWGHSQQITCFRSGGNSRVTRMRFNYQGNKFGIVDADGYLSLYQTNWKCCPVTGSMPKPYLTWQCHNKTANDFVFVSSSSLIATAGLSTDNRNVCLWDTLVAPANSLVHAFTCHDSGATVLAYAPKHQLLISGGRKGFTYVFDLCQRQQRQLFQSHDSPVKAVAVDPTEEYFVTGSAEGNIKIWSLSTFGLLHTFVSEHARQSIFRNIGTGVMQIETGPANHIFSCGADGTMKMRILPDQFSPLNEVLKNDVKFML
UniProt Q96DF8, sequence (Q96DF8 whole entry, looked up): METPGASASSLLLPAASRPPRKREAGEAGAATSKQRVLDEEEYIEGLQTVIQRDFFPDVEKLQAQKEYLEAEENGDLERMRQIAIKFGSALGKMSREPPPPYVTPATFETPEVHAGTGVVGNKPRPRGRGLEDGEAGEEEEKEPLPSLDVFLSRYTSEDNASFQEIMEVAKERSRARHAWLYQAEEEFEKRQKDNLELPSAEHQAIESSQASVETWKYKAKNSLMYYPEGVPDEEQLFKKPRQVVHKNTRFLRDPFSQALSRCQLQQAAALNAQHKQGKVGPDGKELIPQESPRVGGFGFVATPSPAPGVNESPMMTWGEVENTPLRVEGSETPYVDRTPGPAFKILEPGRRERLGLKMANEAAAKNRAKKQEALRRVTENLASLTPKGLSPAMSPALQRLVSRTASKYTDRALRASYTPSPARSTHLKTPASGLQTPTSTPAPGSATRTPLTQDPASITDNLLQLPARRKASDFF
UniProt Q0VG06, sequence (Q0VG06 whole entry, looked up): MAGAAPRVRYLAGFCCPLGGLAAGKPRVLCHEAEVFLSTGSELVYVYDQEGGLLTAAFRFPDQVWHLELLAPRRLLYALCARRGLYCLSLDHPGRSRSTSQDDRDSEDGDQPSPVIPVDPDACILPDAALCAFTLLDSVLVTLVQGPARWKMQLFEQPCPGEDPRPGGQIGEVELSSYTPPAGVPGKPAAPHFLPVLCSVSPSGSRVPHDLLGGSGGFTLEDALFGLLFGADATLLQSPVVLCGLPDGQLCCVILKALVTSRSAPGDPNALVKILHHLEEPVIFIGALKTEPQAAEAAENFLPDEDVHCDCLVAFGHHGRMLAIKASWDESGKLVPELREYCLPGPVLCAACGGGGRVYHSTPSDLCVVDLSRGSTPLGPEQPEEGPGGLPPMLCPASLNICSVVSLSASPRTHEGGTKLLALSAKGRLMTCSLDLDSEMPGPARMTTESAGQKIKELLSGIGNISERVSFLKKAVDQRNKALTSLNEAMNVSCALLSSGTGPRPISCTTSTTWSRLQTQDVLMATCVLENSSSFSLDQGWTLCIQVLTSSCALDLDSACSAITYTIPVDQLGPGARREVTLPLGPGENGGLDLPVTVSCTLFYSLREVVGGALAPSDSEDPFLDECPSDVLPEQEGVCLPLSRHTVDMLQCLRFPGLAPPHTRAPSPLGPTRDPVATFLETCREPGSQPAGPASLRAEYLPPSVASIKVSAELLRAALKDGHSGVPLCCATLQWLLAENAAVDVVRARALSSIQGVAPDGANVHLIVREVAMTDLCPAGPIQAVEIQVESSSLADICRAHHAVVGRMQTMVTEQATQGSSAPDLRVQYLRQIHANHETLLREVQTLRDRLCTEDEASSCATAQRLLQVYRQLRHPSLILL
UniProt Q9UBQ6, sequence (Q9UBQ6 whole entry, looked up): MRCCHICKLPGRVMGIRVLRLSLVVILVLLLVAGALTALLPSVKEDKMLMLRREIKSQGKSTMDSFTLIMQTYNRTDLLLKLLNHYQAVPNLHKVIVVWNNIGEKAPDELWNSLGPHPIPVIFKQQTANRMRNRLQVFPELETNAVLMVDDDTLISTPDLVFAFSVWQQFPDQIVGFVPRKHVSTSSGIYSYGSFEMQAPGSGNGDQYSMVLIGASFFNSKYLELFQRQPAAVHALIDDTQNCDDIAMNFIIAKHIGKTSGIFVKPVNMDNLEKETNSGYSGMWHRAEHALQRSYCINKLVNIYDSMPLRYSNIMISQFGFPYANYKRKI
UniProt P80370, sequence (P80370 whole entry, looked up): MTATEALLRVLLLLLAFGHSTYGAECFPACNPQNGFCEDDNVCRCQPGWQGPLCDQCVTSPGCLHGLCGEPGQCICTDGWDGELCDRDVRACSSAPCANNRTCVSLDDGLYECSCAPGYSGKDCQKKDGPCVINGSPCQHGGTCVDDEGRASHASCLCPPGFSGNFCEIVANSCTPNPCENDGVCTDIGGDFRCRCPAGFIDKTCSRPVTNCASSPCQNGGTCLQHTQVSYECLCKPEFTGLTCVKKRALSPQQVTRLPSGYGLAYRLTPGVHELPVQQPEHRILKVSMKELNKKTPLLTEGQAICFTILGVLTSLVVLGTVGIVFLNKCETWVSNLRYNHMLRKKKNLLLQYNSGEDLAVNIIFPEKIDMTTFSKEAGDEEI

Target | log2 fold change
FAM207A (UniProt Q9NSI2) | 0.013 (inactive)
DDOST (UniProt P39656) | -0.014 (inactive)
DBR1 (UniProt Q9UK59) | 0 (inactive)
EXTL2 (UniProt Q9UBQ6) | 0.03 (inactive)
FAM118A (UniProt Q9NWS6) | 0.248 (inactive)
FAAP100 (UniProt Q0VG06) | 0.003 (inactive)
ECPAS (UniProt Q5VYK3) | -0.025 (inactive)
DPH5 isoform 5 (UniProt Q9H2P9) | -0.045 (inactive)
FAM50A (UniProt Q14320) | -0.006 (inactive)
FAM114A2 (UniProt Q9NRY5) | -0.022 (inactive)
DNAJC19 (UniProt Q96DA6) | 0.026 (inactive)
EIF3J (UniProt O75822) | -0.005 (inactive)
FAM3A (UniProt P98173) | 0.023 (inactive)
DTYMK (UniProt P23919) | 0.013 (inactive)
DAG1 (UniProt Q14118) | 0.003 (inactive)
EIF2AK3 (UniProt Q9NZJ5) | -0.03 (inactive)
EBNA1BP2 (UniProt Q99848) | 0.031 (inactive)
DFFB (UniProt O76075) | -0.024 (inactive)

Target | log2 fold change
ERLIN2 (UniProt O94905) | -0.062 (inactive)
DLK1 (UniProt P80370) | 0.076 (inactive)
EXOC5 (UniProt O00471) | 0.002 (inactive)
DHRS13 (UniProt Q6UX07) | -0.111 (inactive)
DPP8 (UniProt Q6V1X1) | -0.377 (active)
EGLN1 (UniProt Q9GZT9) | 0 (inactive)
CTSL (UniProt P07711) | 0.091 (inactive)
DOHH (UniProt Q9BU89) | 0.1 (inactive)
DMXL1 (UniProt Q9Y485) | 0.04 (inactive)
DCUN1D1 (UniProt Q96GG9) | -0.023 (inactive)
CTNNBL1 (UniProt Q8WYA6) | 0.069 (inactive)
DNTTIP2 (UniProt Q5QJE6) | 0.108 (inactive)
DHX36 (UniProt Q9H2U1) | 0.016 (inactive)
ESS2 (UniProt Q96DF8) | 0.118 (inactive)
EDC3 (UniProt Q96F86) | -0.068 (inactive)
ENTPD7 (UniProt Q9NQZ7) | 0.096 (inactive)
DNAAF2 (UniProt Q9NVR5) | 0.051 (inactive)

Reference: the supplement of paper PMC10849652
